From article PMC12136788
Numbering of substitutions follows the chain as printed. Over roughly 24,000 sequences, “enrichment r” has its median near 0.99; the highest 2% begin near 3.7. Only a selection was taken, and the highest values are over-represented in it overall.

T1: UNK ZnF1-3 (human, UniProt Q9C0B0 31-174)
T1 sequence: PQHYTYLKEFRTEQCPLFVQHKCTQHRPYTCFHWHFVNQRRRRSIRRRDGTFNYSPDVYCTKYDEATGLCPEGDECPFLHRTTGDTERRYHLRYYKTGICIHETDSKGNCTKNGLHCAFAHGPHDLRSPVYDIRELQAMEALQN

B1: chr12:58340223:58340224:+_ENSMUSG00000079104_ENSMUST00000139049|mus_mus|motif|central (ssRNA)
RNA: GGGAGUUCUACAGUCCGACGAUCCUGUAUUUUGGAGCAGUGUUUCAUCUUGUCUUCCUGAGGUAUGGUAUUGGUAACGGCGGCUGCUUCAAAGCAUGCAUUGUUGAUGCGAGAAAUGGCAGGGCCAGAGAAGAUUCCAUGCGUCAACAGAGGAUUGAGCAUCA
B2: chr12:39763582:39763583:-_ENSG00000139116_ENST00000544797|hu_mus|hu_hu_hu_mus_False|18_58 (ssRNA)
RNA: GGGAGUUCUACAGUCCGACGAUCCUCUAGGAACUGGGCAUUCACUUUGAAUUCAGGAGGGGGCAGCCCGUUUUUAAUUGCUAUGUGCUUUUUCUCAUCAAUACUCUUGAACAGGUGUUUAACAGCUCGAGAGAUGAUGCCCUGCAACAGAGGAUUGAGCAUCA
B3: chr2:74756847:74756848:-_ENSG00000115307_ENST00000377526|hu_hu|FALSE|FALSE (ssRNA)
RNA: GGGAGUUCUACAGUCCGACGAUCGCCGCCAUUUUCGCGCCCGGCCGCAGGGGCUCUUGGGAAGGCGGAGUCUUUGGGCAUCCGCCCGGGGUGAGGGGACCCGAAGUCCUGAGGCGCGCCGGAAGGGCUAGCGGUCCCAGCAUACAACAGAGGAUUGAGCAUCA
B4: 138058580_138059465_3786_CDS_ENSMUSG00000041642_ENSMUST00000075164|mouse|control|control (ssRNA)
RNA: GGGAGUUCUACAGUCCGACGAUCGGAGGCCAGGGACUUGGUGAUGUUCUUGGUAGAGCUGUCCAAUGGGGGUCCUAGGCACUCCGCAGACACGGCCUUCAUCUGUGCGGAUAGCUUGGGCUCACCCUUGAACUUGAAGUCAUCCAACAGAGGAUUGAGCAUCA
B5: chr8:104447970:104447971:+_ENSG00000164934_ENST00000297579|hu_hu|hu_hu_hu_mus_False|78_98 (ssRNA)
RNA: GGGAGUUCUACAGUCCGACGAUCAUACACUUCCCUGCUUCGACUUUUGUCCACAGGAAAGAUUCGAAUAGACUUAUCAAAGCUGGCAGACACAAAUUCCUUCCCAGUGGGAGAGUAGUCCACAUCAAGUACUGCAGACACGUGCAACAGAGGAUUGAGCAUCA
B6: chr15:78454051:78454052:+_ENSG00000166411_ENST00000558554|hu_mus|FALSE|FALSE (ssRNA)
RNA: GGGAGUUCUACAGUCCGACGAUCAUGCUCAAUUCCACUGUAUUCUCCUUCCGUGUUCUCUCGGAUGGUGACGAUAUUUACAUCCGUGUAAGGGGUUUUAUAACCUUCAAUUGAGACACAUGGCCGGACAUUGGCAUAAAGGUCCAACAGAGGAUUGAGCAUCA
B7: chr11:93987321:93987322:+_ENSMUSG00000020859_ENSMUST00000103168|mus_mus|motif|central (ssRNA)
RNA: GGGAGUUCUACAGUCCGACGAUCUACAAAGUUACAUUCCGAACCCCAGGGAUUCCAUAAUAGAAAUAAAUACUGAAAUAACGGCAUUGCUAAAUGAGCUUUUUACGCAUAGAAAUGAAGCCGUGGCCUCUAAAGACAGCAAAUCAACAGAGGAUUGAGCAUCA
B8: chr14:73742652:73742653:-_ENSG00000133961_ENST00000557597|hu_mus|FALSE|FALSE (ssRNA)
RNA: GGGAGUUCUACAGUCCGACGAUCCUAACCCGCUCACUUUUGGCAAGAUUACUUACAACUCAUACUUUUUAAUAUUGAGAACUAUUUAAAAUAUUCUAGGUGCAUAAAAAUAAAGAUUUUGGCUUUUUGAUAUAUAUAUAUAUACAACAGAGGAUUGAGCAUCA
B9: chr10:122431106:122431107:-_ENSMUSG00000034602_ENSMUST00000073792|mus_mus|FALSE|FALSE (ssRNA)
RNA: GGGAGUUCUACAGUCCGACGAUCAAUAUUUUCAAAAUGUUGCCACUCUUACUAUUUUGAUACUUUAUCAGUGAUAGUCCUAUUCUUUAAUUCACAAGUGAGUAUAUCAAAAUAUAAAAAAUACACGGCUUGAGUCAUUUUUUUCAACAGAGGAUUGAGCAUCA
B10: chr17:65740002:65740003:+_ENSG00000130935_ENST00000581375|hu_hu|hu_hu_hu_mus_False|68_98 (ssRNA)
RNA: GGGAGUUCUACAGUCCGACGAUCAACAAAUCUUUCUCUGGAUGAAGAACAGGAAGAUUCAUAUUAACUUUAUAAAAUAUCCAUCAAGUUAGGUGUGGUGGCCACACCUUUACUCCCAGCACUUUGGGAGGUGGAUCUCUGAGUCAACAGAGGAUUGAGCAUCA
B11: chr6:135286264:135286265:-_ENSG00000112339_ENST00000367826|hu_hu|FALSE|FALSE (ssRNA)
RNA: GGGAGUUCUACAGUCCGACGAUCUUUGCCAGUUGGCAACUUAGAAUUUUUGCAGAGGUGAUUAUUAAUACUUCUUUGCAGCUAAUUUUAGCUUUAAUUUUUCUCUCUCAUCUAAAAACAUAUCAAUUGCACAUUGUUCCUUUGCAACAGAGGAUUGAGCAUCA
B12: chr14:73742652:73742653:-_ENSG00000133961_ENST00000557597|hu_hu|motif|central (ssRNA)
RNA: GGGAGUUCUACAGUCCGACGAUCCCCCUUUACCUUUGGCAAGAUUACUUACAACUCAUACAACUUCUUAAUAUCUGAGAACGGUUUAAAAUAUUCUAAAUGCAUAAAAAUAAAGAUUUUGGCUUUUGAUAUAUAUAAUAUUUACAACAGAGGAUUGAGCAUCA
B13: chr12:39756943:39756944:-_ENSG00000139116_ENST00000544797|hu_mus|hu_hu_hu_mus_False|48_78 (ssRNA)
RNA: GGGAGUUCUACAGUCCGACGAUCGGUUUGGCUGUUACCCCCAAGGGAAUCCUGCAAUAGUCUUGUUAGCUUAGAGUCUCUGUAAGGGACAUGUGUGGCUCUCUUGCUCUUGUCCCCCAAGGCGCUGAUUACAUUCCCAAGAGCCAACAGAGGAUUGAGCAUCA
B14: chr4:140309118:140309119:+_ENSG00000164134_ENST00000296543|hu_mus|FALSE|FALSE (ssRNA)
RNA: GGGAGUUCUACAGUCCGACGAUCGUAUCCAGGAGGCAUGAAAGCCAAAGCAUAAGGGAAAAGCUUAUGACAACUUGCUCUGUAGGCUUCGGCAGCUUCUUUACAGUCUCCUAGGCUACCAUCACACAAGGCUUCCAACACCUCCAACAGAGGAUUGAGCAUCA
B15: chr3:10015032:10015033:+_ENSMUSG00000027533_ENSMUST00000029046|mus_mus|mus_mus_mus_hu_True|1_58 (ssRNA)
RNA: GGGAGUUCUACAGUCCGACGAUCGUUUUUACCAUCACAAGUGAUGAUACAAUCUGGCUUGGCCAUUGCGCCCAUUUUCCUAAGAGCUAUUCCCACUCCUAGCUCCUUCAUGUAUUCAUCAAAGCCUUUGCUGUCCAUCAGGCGCAACAGAGGAUUGAGCAUCA
B16: 64658990_64660614_189_3pUTR_ENSMUSG00000024083_ENSMUST00000024889|mouse|control|control (ssRNA)
RNA: GGGAGUUCUACAGUCCGACGAUCAUCCAAUGAACUGGAACCUGAGGUGUUCUCCUUUGGAACAUCGUCUAGUUCCAACACUUCAUAGUCAUCACCAGCCCGACCCAAGCUUCUUUCAUGCCUGGUCAUACAUGGCUUAAAACUCAACAGAGGAUUGAGCAUCA
B17: 104713310_104714935_678_CDS_ENSG00000198431_ENST00000397736|human|control|control (ssRNA)
RNA: GGGAGUUCUACAGUCCGACGAUCAGCGACAUAGGAUGCUCCAACAACCAGGGUCUUACCCGGGCAGUAAGGCAAGGAGAAAAGAUCAUCACUGCUGAUGCAGUAUUCUUUGUCACCAGGGAUGCCCAAGUAACGUGGUCUUUCCAACAGAGGAUUGAGCAUCA
B18: chr11:4127340:4127341:+_ENSG00000167325_ENST00000300738|hu_mus|hu_hu_hu_mus_False|28_88 (ssRNA)
RNA: GGGAGUUCUACAGUCCGACGAUCGGCAUAGUCAGGGUGCUUCGUGGUCAAGGUUGCGGCUGUCUCAGCAGCCAGGGUGUCCAGUUCCACUGUGGUGACCCCACUAUACAAGCCUUGGAUUACUUUCAUGGUGAUCUGAGCAGGCAACAGAGGAUUGAGCAUCA
B19: chr14:49642940:49642941:-_ENSMUSG00000061244_ENSMUST00000162175|mus_mus|motif|central (ssRNA)
RNA: GGGAGUUCUACAGUCCGACGAUCUAAAGCAUAAUCAAUAUGCUCAAUACAUAAAAAUUCCACAAGAAUGGUAAAAAUUCGGAAGGCAUUCCUUGGUAAAUCAGAAGGAUCAGAAAGCCUAUGACAUCUUUCAAAGGCUUGUUUCAACAGAGGAUUGAGCAUCA
B20: 21140421_21141420_1149_CDS_ENSG00000141458_ENST00000269228|human|control|control (ssRNA)
RNA: GGGAGUUCUACAGUCCGACGAUCCUCCAUCCCAUGGACUGGAAAAUCUGAAAACACAGGAGUGAUGGUAAAAGGUGCCUGUCCAUUGUCCUUAUUGAACAUGUAUUCAAUCCAGUUGGUGGCAUUACAGGCGUCAGCGUCCUUCAACAGAGGAUUGAGCAUCA
B21: chr3:142455422:142455423:-_ENSMUSG00000004591_ENSMUST00000043812|mus_mus|FALSE|FALSE (ssRNA)
RNA: GGGAGUUCUACAGUCCGACGAUCGGGAGAACAACAGAGUGACAGCCUAGGAGAAAAAAGGGAAAAACAAAACAAAAAUCUAAUAAAAUUCCAGCCCAGUGAAGAUCAUGAUUUGCAAACAGGCAUAUGGUAAGAGCGAUACAACAACAGAGGAUUGAGCAUCA
B22: chr3:142455422:142455423:-_ENSMUSG00000004591_ENSMUST00000043812|mus_mus|motif|central (ssRNA)
RNA: B21 RNA with U80G, A81G
B23: chr16:94690093:94690094:+_ENSMUSG00000040785_ENSMUST00000117648|mus_hu|mus_mus_mus_hu_True|68_98 (ssRNA)
RNA: GGGAGUUCUACAGUCCGACGAUCGGGCUGGGAUGACAGCAGACAGCCCUCGAUUCCAGGGGGAAAAAAAAAUAGCCGAUACUAAUUAAAAAGUGUUAAUGAUUUUUGAAAAUCAGAUUACAUCUAUAAAAGAUGAAAAGCAAACAACAGAGGAUUGAGCAUCA
B24: chr7:74146866:74146867:+_ENSG00000077809_ENST00000416070|hu_hu|motif|central (ssRNA)
RNA: GGGAGUUCUACAGUCCGACGAUCUUCCUUUGCAAGUAAUAUCCUCUCCAGGCGAGGAAUUCCGUAAGUAGAUGGCCUUCGGAAAGGAAUUCCUUCAGGAAGUCCUUCUACAUAAAGAUCUUCAACAUGAGACUGGAAAAGAGGCAACAGAGGAUUGAGCAUCA
B25: 82880966_82885890_579_3pUTR_ENSMUSG00000000627_ENSMUST00000000641|mouse|control|control (ssRNA)
RNA: GGGAGUUCUACAGUCCGACGAUCGCUGGAAACUGGACACAUCAAUAACCCCGCACUUCGGAUCAAAAGCGAAGGUGCCACACGUGAGGAGGUGAGAGGCAUUGGCAAUGGCGAGAAUCUGGAUAAAAUUGUGACAUUCGUCCUCAACAGAGGAUUGAGCAUCA
B26: 65373527_65373647_4270_3pUTR_ENSMUSG00000024589_ENSMUST00000163516|mouse|control|control (ssRNA)
RNA: GGGAGUUCUACAGUCCGACGAUCAGGGAGGCAGGAGCAAUCGCCACGAGUGAUAUUCGUGAAAAAAAAAAAAAAAAUGGAAACAAAACCAGAUGUGACCUCCAUAAAGUGCCUUCAGAAGGGACGCAGAUACAGCAAAGGAAGCAACAGAGGAUUGAGCAUCA

These binders were tested against T1, UNK ZnF1-3 (assay: nsRBNS (natural sequence RNA bind-n-seq); RBNS binding buffer (assumed for nsRBNS): 25 mM Tris pH 7.5, 150 mM KCl, 3 mM MgCl2, 0.01% Triton X-100, 500 ug/ml BSA, 20 U/ml SUPERase-In, 4 C; UNK is unkempt and MSI1 is Musashi-1; names of the RNAs are library labels; protein concentration not given here; high values mean tight binding).

Row | Binder | binding signal [enrichment R]
1 | B1 | 0.938
2 | B2 | 1.58
3 | B3 | 0.69
4 | B4 | 0.543
5 | B5 | 0.994
6 | B6 | 0.781
7 | B7 | 1.35
8 | B8 | 6.08
9 | B9 | 0.965
10 | B10 | 1.02
11 | B11 | 0.804
12 | B12 | 3.97
13 | B13 | 0.772
14 | B14 | 0.414
15 | B15 | 0.728
16 | B16 | 0.333
17 | B17 | 1.69
18 | B18 | 0.876
19 | B19 | 0.426
20 | B20 | 0.935
21 | B21 | 4.59
22 | B22 | 5.45
23 | B23 | 3.34
24 | B24 | 0.729
25 | B25 | 2.22
26 | B26 | 6.96
